Rab9 prom act – qHTS Assay for Rab9 Promoter Activators; Potency, µM (doses to about 9.22 µM), without a hit: top-dose activation, negative = inhibition, most hits filed as activators; Huh7 Rab9 promoter-luciferase reporter, luminescence, 24 h; AID 485297, 2010; hit rate 2.8% among 320,000; also: % of control where 0% means no effect; nearly all actives have a fitted effect of over 60% in size
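Promoter activation is measured as luciferase luminescence in Huh7 cells stably transfected with a Rab9 promoter–luciferase construct, following 24 h compound exposure at 37 °C and 10 min reagent incubation at ambient temperature.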
KinaseGlo FLuc – Counterscreen for Luciferase (Kinase-Glo TM) Inhibition. AID 1379, 2008. Kinase-Glo luciferase, ATP luminescence, 8 min. hit rate 0.28% among 200,000. Potency, µM (doses to about 38.3 µM), for inactives: at the highest dose activity change, negative = inhibition, actives largely listed as inhibitors. Luciferin 4-monooxygenase (Photuris pensylvanica), Q27757; also: % is scaled to controls: 0 for no effect and ±100 for the full control effect; nearly all actives have a fitted effect of over 60% in size
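Compounds were added to a substrate mix at pH 7.2 (50 mM imidazole, 10 uM ATP, within the enzyme's linear range), followed by Kinase-Glo detection reagent; luminescence was measured after 8 minutes at ambient temperature.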
SMN2 splice enh – qHTS Assay for Enhancers of SMN2 Splice Variant Expression; HEK293 SMN2-luciferase splicing reporter, luminescence, 30-36 h; Potency, µM (highest dose often 46.1 µM), without a hit: top-dose activity change, positive = activation, most hits filed as activators; hit rate 2.8% among 210,000; AID 1458, 2008; also: % of control where 0% means no effect; nearly all actives have a fitted effect of over 55% in size
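HEK293 cells carry an SMN2 minigene-luciferase reporter in which exon 7 inclusion puts luciferase in frame. Cells were seeded at 2000 cells/well, attached for 10-12 hours, then exposed to compounds for 30-36 hours at 37C before ONE-Glo luminescence.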
NPC1 prom act – qHTS Assay for NPC1 Promoter Activators; Huh7 NPC1 promoter luciferase reporter, 24 h; Potency, µM (highest dose often 9.22 µM), for inactives: at the top dose activation, actives largely listed as activators; hit rate 2.4% among 320,000; also: % of control where 0% means no effect; nearly all actives have a fitted effect of over 60% in size
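Luciferase expression driven by the NPC1 promoter was measured in stably transfected Huh7 cells after a 24 h compound incubation, using a luciferase reagent and a luminescence read.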
FLuc counter – qHTS profiling assay for firefly luciferase inhibitor/activator using purifed enzyme and Km concentrations of substrates (counterscreen for miR-21 project); Luciferin 4-monooxygenase (Photinus pyralis), P08659; purified FLuc, Km substrates, luminescence inhibition; Potency, µM (titrated, usually from 57.5 µM), inactives show at the top dose activity change, negative = inhibition, actives largely listed as inhibitors; hit rate 6.9% among 360,000; AID 588342, 2011;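 also: plate controls were vehicle for no effect and reference inhibitor for full effect; nearly all actives have a fitted effect of over 55% in size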
Target sequence (P08659 whole entry, looked up): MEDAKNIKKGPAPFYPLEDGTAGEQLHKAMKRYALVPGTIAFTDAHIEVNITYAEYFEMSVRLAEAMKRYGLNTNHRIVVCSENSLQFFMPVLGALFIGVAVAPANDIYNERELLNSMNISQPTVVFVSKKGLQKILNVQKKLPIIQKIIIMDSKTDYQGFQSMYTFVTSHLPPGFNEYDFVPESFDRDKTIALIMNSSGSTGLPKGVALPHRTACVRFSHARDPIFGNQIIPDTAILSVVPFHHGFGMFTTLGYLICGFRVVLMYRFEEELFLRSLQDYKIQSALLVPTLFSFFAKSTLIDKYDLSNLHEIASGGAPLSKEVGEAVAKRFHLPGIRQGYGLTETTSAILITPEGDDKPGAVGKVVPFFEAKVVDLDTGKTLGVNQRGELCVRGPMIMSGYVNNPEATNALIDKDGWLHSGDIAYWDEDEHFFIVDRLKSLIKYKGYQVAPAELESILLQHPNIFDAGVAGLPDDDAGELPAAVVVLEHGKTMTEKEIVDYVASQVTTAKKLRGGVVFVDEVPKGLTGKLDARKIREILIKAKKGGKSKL
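Purified P. pyralis luciferase, 10 nM final, with Km-level 10 uM D-luciferin and 10 uM ATP in 50 mM Tris acetate pH 7.5, 10 mM Mg acetate, 0.01% Tween-20, 0.05% BSA; 6-point qHTS titration about 60 µM downward; luminescence read.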
Active calls of the source: *; u = inconclusive; x = no result given. In the library only some 7.3% were active in any assay of this set; here they are far more common. Calls follow the shape of the dose curve; as a rule, active = well fitted curve in the direction sought with a large enough effect; inconclusive = small, poorly fitted or top-dose-only effect, or another doubt; inactive = no such curve, though single readings can be large; an effect the other way counts as inactive or inconclusive. Potency is read from the fitted curve at half-maximal effect.

SMILES	Rab9 prom act	KinaseGlo FLuc	SMN2 splice enh	NPC1 prom act	FLuc counter
NNC(=O)c1ccc2nc(-c3ccc(Br)cc3)cn2c1	0.5µM*	-2%	11µM*	0.4µM*	9.5µM*
CCc1ccc(NC(=O)CSc2nc3ccccc3nc2Cc2ccccc2OC)cc1	x	x	x	x	-4%
NNc1nc2cc3c(cc2s1)OCCO3	1.6µM*	x	x	1.6µM*	6.7µM*
COc1cccc(-n2nnc(-c3nc(-c4ccccc4F)no3)c2C)c1	x	x	x	x	2.4µM*
Cc1nn(-c2ccccc2)c(Cl)c1/C=N/Nc1ccc(Cl)c(C(=O)O)c1	0.079µM*	-5%	0.45µM*	0.089µM*	0.6µM*
COC(=O)C(Cc1c[nH]c2ccccc12)NC(=O)c1cncc(Br)c1 (stereo not drawn)	-2%	x	x	6%	-3%
COc1ccc(C)cc1NC(=O)CCn1nc(C)cc1C	x	x	x	x	1%
COc1ccc2c(c1)O[C@@H](c1ccc3c(c1)OCO3)[C@H](O)C2=O	x	-1%	20µM*	x	x
Cn1nc(C(=O)Nc2ccccc2N2CCOCC2)ccc1=O	-4%	x	x	-2%	2%
COC(=O)C1C(=O)c2c([nH]c(C(=O)OC3CCCCCC3)c2C)CC1C (stereo not drawn)	u	0%	u	u	u
COc1ccc(NC(=O)c2ccc(OC(F)F)cc2)cc1Cl	2.5µM*	-12%	11µM*	2µM*	2.7µM*
CC(C)(C)NC(=O)c1ccc(C(=O)NC(C)(C)C)cc1	-14%	x	x	3%	1%
Cn1c(CNc2ccc(Cl)cc2)nc2ccccc21	u	-6%	7.1µM*	4.5µM*	6.7µM*
Oc1ccc(-c2nccc(-c3ccc(Cl)cc3Cl)n2)cc1	-6%	-3%	-2%	-1%	1%
Cc1nn(-c2ccccc2C(=O)O)c(=O)c2ccccc12	-2%	-1%	x	-1%	-3%
O=C(COC(=O)c1ccc(Br)cc1)Nc1cccnc1Cl	-4%	x	x	-1%	-3%
COc1cc(C(=O)Nc2ccc(-c3nnc(-c4ccco4)o3)cc2)cc(OC)c1OC	24%	-2%	-14%	-8%	4%
CCc1cccc(C)c1NC(=O)COC(=O)Cn1c(C)csc1=O	1%	x	x	8%	2%
CCOc1ccccc1NC(=O)N1CCc2c(sc(C)c2CC)C1c1ccccc1 (stereo not drawn)	x	x	x	x	0%
COc1cc(N=c2ssnc2Cl)c(OC)cc1Cl	1%	11%	0%	-1%	17µM*
Fc1cc(F)cc(NC(=S)N2CCC(c3ccccc3)C2)c1 (stereo not drawn)	3.5µM*	-2%	13µM*	u	u
O=C(Nc1nc2c(ccc3ccccc32)s1)c1ccco1	u	-1%	24%	u	13µM*
O=C(NCCCN1CCN(c2ccccc2)CC1)c1ccc2nc(CCc3ccccc3)oc2c1	x	x	x	x	0%
COc1cc2c(cc1NC(=O)c1ccncc1)oc1ccccc12	25%	1%	-8%	27%	u
Nc1nn(-c2ccccc2)c(N)c1N=Nc1ccccc1F	0.45µM*	-1%	3.5µM*	0.56µM*	0.95µM*
SMILES	Rab9 prom act	KinaseGlo FLuc	SMN2 splice enh	NPC1 prom act	FLuc counter
Cc1ccc(C(=O)C(NC(=O)c2ccco2)N2CCOCC2)cc1 (stereo not drawn)	u	-2%	13µM*	u	-11%
COn1c(-c2ccc(Cl)cc2)nc2ncccc21	u	x	x	u	21µM*
c1cncc(-c2noc(-c3cccc4ccccc34)n2)c1	u	13%	8%	16%	7.6µM*
Cc1ccc(CNC(=O)CCCn2c(=O)c3ccccc3n(CC(=O)C(C)(C)C)c2=O)cc1	x	x	-6%	x	-13%
CC(C)c1c(C(=O)N/N=C/c2cccnc2)nnn1-c1nonc1N	0%	x	x	-2%	-17%
O=C(CCc1ccccc1)NCc1ccc2c(c1)CCN2C(=O)c1ccc(Cl)cc1	x	x	x	x	1%
O=C(c1ccccc1)c1cc2ccccc2oc1=O	13%	x	x	16%	-12%
COc1cc(/C=N\NC(=O)c2ccc(-c3ccccc3)cc2)cc(Br)c1O	5%	x	x	0%	11µM*
C=Cc1ccc(CSc2nc(-c3ccccc3Cl)nc3c2Cc2c(CO)cnc(C)c2O3)cc1	x	x	x	x	-2%
COc1ccccc1C1N=C(c2ccccc2C)NO1 (stereo not drawn)	u	x	x	21%	8.5µM*
